Compound activity from PubChem.
The list is not random: actives were taken first. Their share in the collection is about 2.2%.
Abeta yeast res = compounds reversing amyloid beta toxicity in yeast; Potency, µM (titrated, usually from 46.1 µM), usual class: activators; 0.063% of 410,000 active; yeast expressing A-beta42, growth rescue, OD600, 48 h; response scale: 0% DMSO, 100% iron-clioquinol control; also: nearly all actives have a fitted effect of over 55% in size
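Growth rescue measured by 600 nm absorbance after 48 h yeast culture at 30 C with compound. Values normalized between DMSO and an equimolar ferric chloride plus clioquinol control.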
aSyn yeast inh = rescues yeast growth from alpha-synuclein toxicity; AID 652106; Potency, µM (doses to about 46.1 µM), for inactives: at the highest dose growth rescue (activation), actives largely listed as activators; Yeast expressing alpha-synuclein, growth rescue, BacTiter-Glo, 24 h; 0.14% of 370,000 active; also: % of control where 0% means no effect; nearly all actives have a fitted effect of over 65% in size
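Readout is rescue of growth in alpha-synuclein-expressing yeast, so inhibitors of toxicity appear as activators. Growth after 24 hr at 30 deg C in galactose medium is quantified by luminescence.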
TDP-43 yeast inh = rescues yeast growth from TDP-43 toxicity | TDP-43 expressing yeast growth rescue, BacTiter-Glo, 24 h | Potency, µM (highest dose often 46.1 µM), without a hit: at the highest dose growth rescue (activation), actives largely listed as activators | 1.8% of 410,000 active | AID 652104; also: % of control where 0% means no effect; nearly all actives have a fitted effect of over 50% in size
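Galactose-induced TDP-43 yeast, OD600=0.02, compound pinned; 24 hr, 30 deg C; BacTiter-Glo luminescence for growth. Inhibitors of TDP-43 toxicity read as activators.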
Mito fusion act = blocks mitochondrial division or promotes mitochondrial fusion; S. cerevisiae fusion-defective mutant growth rescue, CellTiterGlo 48 h; Potency, µM (series often up to 46.1 µM), inactives show at the top dose growth rescue (activation), actives largely listed as activators; 0.23% of 320,000 active; also: % of control where 0% means no effect; nearly all actives have a fitted effect of over 45% in size
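Read-out: ATP-based luminescence (CellTiterGlo, 10 min ambient) reporting growth of fusion-defective ts yeast after 48 hours at 37C on glycerol/ethanol YPEG medium in the presence of compound.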
FUS yeast rescue = rescues growth of FUS-expressing yeast; S. cerevisiae FUS-expressing, growth rescue, OD600, 24 h; Potency, µM (titrated, usually from 76.6 µM), actives largely listed as activators; 0.24% of 390,000 active; AID 1347120;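 also: plate controls were DMSO vehicle for no effect and reference control for full effect; nearly all actives have a fitted effect of over 55% in size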
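Toxicity suppression screen in FUS-yeast. Cells induced with 2% galactose, starting OD 0.005, treated 24hr at 30C with compounds at multiple final concentrations; growth by OD600.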
* hit, by the source's call; i = inactive; ? = inconclusive; . = no result given; [ ] = another dose, or the depositor's remark. Calls follow the shape of the dose curve; as a rule, active = well fitted curve in the direction sought with a large enough effect; inconclusive = small, poorly fitted or top-dose-only effect, or another doubt; inactive = no such curve, though single readings can be large; an effect the other way counts as inactive or inconclusive. Potency is read from the fitted curve at half-maximal effect.

SMILES	Abeta yeast res	aSyn yeast inh	TDP-43 yeast inh	Mito fusion act	FUS yeast rescue
CCOC(=O)c1c(NC(=O)c2cc(=O)c3cc(C)cc(C)c3o2)sc(C)c1C	i	.	10%	.	i
COC(=O)C12C=C3CC(c4ccc(OC)cc4)=C3C(=O)N1Cc1[nH]c3ccccc3c1C2 (stereo not given)	.	.	.	.	i
O=C(Nc1cccc(C(F)(F)F)c1)c1cccc2c(-c3cccnc3)coc12	i	-1%	16µM*	.	i
COc1cc(C(=O)N(C)CC2CCN(CCc3cccc(C(F)(F)F)c3)CC2)ccc1C	i	-1%	-1%	-3%	i
Cc1ccc2c(c1)N(S(=O)(=O)c1ccc(CN3C(=O)c4cccnc4C3=O)s1)CCO2	i	?	?	1%	i
CCc1nonc1NC(=O)COc1ccc(Cl)c(C)c1	i	-5%	20%	9%	i
Clc1nc2c(-c3ccccc3)nnn2c2ccccc12	i	-16%	6.3µM*	-11%	i
COC(=O)c1ccc(OCC2c3cc(OC)c(OC)cc3CCN2C(=O)c2cccc(C)c2)cc1 (stereo not given)	i	22%	25µM*	.	?
COc1ccc(NC(=O)CSc2nc3scc(C)c3c(=O)[nH]2)cc1	i	5%	4%	2%	i
CCCn1nc(C(=O)NC2CC2)c2ccccc2c1=O	i	0%	9%	1%	i
Cn1cccc1C(=O)NCc1ccccn1	i	0%	16%	0%	i
Fc1ccc2cnc(-c3ccccc3)c(-c3cccc(C(F)(F)F)c3)c2c1	i	-2%	14%	18%	i
N/C(Cc1cccc2ccccc12)=N\OC(=O)c1ccccc1F	i	-26%	22µM*	-2%	.
O=c1c(Cl)c(Cl)cnn1Cc1ccc(F)cc1	i	1%	20µM*	-5%	i
O=C(CSc1c[nH]c2ccccc12)N1CCCc2ccccc21	i	20%	22µM*	14%	i
Cc1cccc(N2CCN(C(=O)c3ccc4c(c3)c(C)c(C)n4C)CC2C)c1 (stereo not given)	i	1%	16µM*	-6%	?
COC(=O)c1ccn(CSc2c(F)c(F)cc(F)c2F)n1	i	1%	8%	0%	i
Cc1cc2nc3c(nc2cc1C)C1(C(=O)O)CCC3(C)C1(C)C (stereo not given)	i	11%	20µM*	0%	i
Cc1cccc(N2CCN(C(=O)CS(=O)(=O)Cc3nc(-c4ccccc4C)oc3C)CC2C)c1 (stereo not given)	i	.	25µM*	.	?
C#CCOc1ccc(/C=C2/C(=O)ON=C2C)cc1Cl	i	2%	?	5%	i
Cc1cccc(C(=O)NC(=S)NNC(=O)c2ccc(Cl)cc2)c1	3.2µM*	?	?	-13%	.
NC(=O)NN=C1c2cc(S(=O)(=O)N3CCOCC3)ccc2-c2ccc(S(=O)(=O)N3CCOCC3)cc21	.	3%	.	.	.
C(=NN=C1c2ccccc2-c2ccccc21)c1c[nH]c2ccccc12	i	21%	13µM*	.	.
CCCNC(=O)c1noc2c1CCc1cc(OC)ccc1-2	i	0%	13µM*	-8%	i
COC(=O)[C@]12CCCCC=C1N(CCc1ccc(OC)c(OC)c1)C(=O)[C@H](CC(=O)NCC13CC4CC(CC(C4)C1)C3)C2	i	-1%	-12%	.	8.9µM*
SMILES	Abeta yeast res	aSyn yeast inh	TDP-43 yeast inh	Mito fusion act	FUS yeast rescue
O=C(OCn1ncc(Cl)c(Cl)c1=O)c1ccccc1Cl	i	11%	5.6µM*	-18%	i
C=CCNC(=O)C1CCN(S(=O)(=O)c2ccc3ccccc3c2)CC1	i	2%	23%	1%	i
N#Cc1c(NC(=O)C2CC2)sc2c1CCCCC2	i	-6%	0%	16µM*	i
Cc1cccnc1NC(=O)Nc1cccs1	i	0%	5µM*	4%	i
COc1ccccc1N1CCN(C(=O)COc2cc(C)cc3oc(=O)cc(C)c23)CC1	i	-5%	18%	0%	i
O=[N+]([O-])c1ccc(Cl)c2cccnc12	i	1%	-18%[0.397 µM]	-3%	i
COc1ccc(CCNC(=O)C(=O)NCC(c2ccco2)S(=O)(=O)c2ccc(C)cc2)cc1 (stereo not given)	i	.	-11%	.	i
COc1ccccc1NC(=O)Cc1coc2cc(C)ccc12	i	5%	11µM*	4%	i
Cc1cc(C)n(-c2nc(C)c(C)c(=O)n2CC(=O)Nc2ccc(Cl)c(Cl)c2)n1	i	.	19%	.	i
CCc1ccc(Nc2ncnc3c2cnn3-c2cc(Cl)ccc2C)cc1	i	.	16%	.	i
CCOc1ccc(NC(=O)CSc2nnc3c(n2)[nH]c2ccc(S(=O)(=O)N4CCCCC4)cc23)cc1	.	-5%	.	.	.
CCc1nc(N2CCN(C(=O)c3ccccc3)CC2)c(C#N)c2c1COC(C)(C)C2	i	8%	20µM*	5%	i
Cc1ccc(NC(=O)CN2C(=O)S/C(=C\c3cc(Cl)c(OCC(=O)O)c(Cl)c3)C2=O)cc1	i	-1%	-2%	-4%	i
Cn1ncc(Cl)c1C(=O)NC1C2CC3CC(C2)CC1C3 (stereo not given)	i	8%	?	5%	i
COc1cc2nc(N3CCCN(C)CC3)nc(NC3CCOCC3)c2cc1OC	.	-4%	.	.	.
CCCOc1ccccc1N/C(=N/c1nc(C)cc(C)n1)NC(=O)COc1ccc(OC)cc1	i	-26%	2.2µM*	9%	?
CN(C(=S)NC1CCCCC1)C1(c2ccccc2Cl)CCCCC1=O (stereo not given)	?	1%	-11%[9.22 µM]	20µM*	i
CC(=O)Nc1ccc2nc(SCc3ccccc3)sc2c1	i	.	18µM*	.	i
CC1CCN(c2cc(C#N)c(C#N)cc2[N+](=O)[O-])CC1	i	-15%	5%	-3%	i
COc1cccc(OC)c1OC(=O)c1ccccc1	i	-1%	13%	.	.
COc1cc(C(=O)N2CCC2(C)C(=O)O)cc(OC)c1OC (stereo not given)	i	-4%	15%	.	i
